# Article PMC7862700, “An all-to-all approach to the identification of sequence-specific readers for epigenetic DNA modifications on cytosine”
# Legend:
# Assay in all cases: DAPPL (digital affinity profiling via proximity ligation, sequencing); 10 mM Tris-HCl pH 7.5, 50 mM NaCl, 1 mM DTT, 4% glycerol, room temperature, 30 min; GST-TFs on glutathione beads, 16-mer random dsDNA library, 0.1% formaldehyde crosslink after washing; high values mean tight binding
# FEV = biological target: T1, FEV (Homo sapiens, UniProt Q99581 1-238); settings: protein: recombinant; tags: N-terminal GST; dsDNA, one strand shown
# T1 sequence: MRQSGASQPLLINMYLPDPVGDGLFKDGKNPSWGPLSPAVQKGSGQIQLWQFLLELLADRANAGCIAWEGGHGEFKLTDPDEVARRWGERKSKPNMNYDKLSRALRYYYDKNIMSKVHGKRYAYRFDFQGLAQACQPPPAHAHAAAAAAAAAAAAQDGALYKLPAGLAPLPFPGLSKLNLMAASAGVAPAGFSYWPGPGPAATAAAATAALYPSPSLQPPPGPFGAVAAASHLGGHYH
# In short: (§1)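 Binding signal is each hexamer's read frequency for a factor divided by its frequency in the tag-only sample. The factors were GST-fused human transcription factors from yeast, captured on glutathione beads, DNA-barcoded and pooled with that sample. Pools were incubated with 200 nmole of a random double-stranded 16-mer DNA library in Tris/NaCl/DTT/glycerol buffer at room temperature for 30 min, then washed, crosslinked with 0.1% formaldehyde, proximity-ligated with BsaI/T4 ligase (1 h, 37 °C), PCR-amplified and sequenced on an Illumina NextSeq500.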
# ETV5 = ETV5 (Homo sapiens, UniProt P41161 1-510); settings: protein: recombinant; tags: N-terminal GST; dsDNA, one strand shown
# In short: as §1
# HSF1 = HSF1 (Homo sapiens, UniProt Q00613 1-529); settings: protein: recombinant; tags: N-terminal GST; chain copies: 3; dsDNA, one strand shown
# In short: as §1
# SPIC = biological target: T2, SPIC (Homo sapiens, UniProt Q8N5J4 1-248); settings: protein: recombinant; tags: N-terminal GST; dsDNA, one strand shown
# T2 sequence: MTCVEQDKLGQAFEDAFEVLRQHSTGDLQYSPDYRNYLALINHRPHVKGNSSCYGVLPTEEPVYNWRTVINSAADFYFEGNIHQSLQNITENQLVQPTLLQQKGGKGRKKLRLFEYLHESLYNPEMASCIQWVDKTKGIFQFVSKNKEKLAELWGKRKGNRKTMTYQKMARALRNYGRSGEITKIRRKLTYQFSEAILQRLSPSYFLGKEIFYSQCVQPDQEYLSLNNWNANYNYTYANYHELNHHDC
# In short: as §1
# ELF4 = ELF4 (Homo sapiens, UniProt Q99607 1-663); settings: protein: recombinant; tags: N-terminal GST; dsDNA, one strand shown
# In short: as §1
# ETV2 = biological target: T3, ETV2 (Homo sapiens, UniProt O00321 1-342); settings: protein: recombinant; tags: N-terminal GST; dsDNA, one strand shown
# T3 sequence: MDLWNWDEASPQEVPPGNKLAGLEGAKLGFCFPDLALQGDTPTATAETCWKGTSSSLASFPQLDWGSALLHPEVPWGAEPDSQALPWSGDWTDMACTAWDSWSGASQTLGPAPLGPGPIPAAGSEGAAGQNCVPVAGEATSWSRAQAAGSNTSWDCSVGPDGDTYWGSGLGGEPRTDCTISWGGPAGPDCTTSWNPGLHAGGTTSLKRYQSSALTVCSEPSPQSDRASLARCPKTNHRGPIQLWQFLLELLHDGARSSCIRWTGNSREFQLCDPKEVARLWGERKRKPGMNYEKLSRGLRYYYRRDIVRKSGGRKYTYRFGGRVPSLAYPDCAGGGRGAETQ
# In short: as §1
# CRX = CRX (Homo sapiens, UniProt O43186 1-299); settings: protein: recombinant; tags: N-terminal GST; dsDNA, one strand shown
# In short: as §1
# ETV1 = ETV1 (Homo sapiens, UniProt P50549 1-477); settings: protein: recombinant; tags: N-terminal GST; dsDNA, one strand shown
# In short: as §1
# ERF = biological target: T4, ERF (Homo sapiens, UniProt P50548 1-548); settings: protein: recombinant; tags: N-terminal GST; dsDNA, one strand shown
# T4 sequence: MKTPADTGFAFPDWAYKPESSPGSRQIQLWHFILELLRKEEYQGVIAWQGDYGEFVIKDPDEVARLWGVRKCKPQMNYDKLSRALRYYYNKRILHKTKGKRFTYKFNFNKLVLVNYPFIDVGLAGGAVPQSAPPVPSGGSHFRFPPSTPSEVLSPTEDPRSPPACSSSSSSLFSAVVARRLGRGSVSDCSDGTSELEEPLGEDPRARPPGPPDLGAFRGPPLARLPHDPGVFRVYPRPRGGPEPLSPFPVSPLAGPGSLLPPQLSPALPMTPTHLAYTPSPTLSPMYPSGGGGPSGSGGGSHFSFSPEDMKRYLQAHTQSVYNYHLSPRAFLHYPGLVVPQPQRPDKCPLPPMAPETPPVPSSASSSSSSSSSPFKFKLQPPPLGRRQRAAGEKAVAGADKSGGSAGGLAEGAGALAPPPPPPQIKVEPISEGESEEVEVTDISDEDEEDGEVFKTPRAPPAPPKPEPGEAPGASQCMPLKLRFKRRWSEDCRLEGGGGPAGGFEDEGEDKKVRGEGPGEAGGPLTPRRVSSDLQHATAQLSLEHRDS
# In short: as §1
# ETV3L = biological target: T5, ETV3L (Homo sapiens, UniProt Q6ZN32 1-361); settings: protein: recombinant; tags: N-terminal GST; dsDNA, one strand shown
# T5 sequence: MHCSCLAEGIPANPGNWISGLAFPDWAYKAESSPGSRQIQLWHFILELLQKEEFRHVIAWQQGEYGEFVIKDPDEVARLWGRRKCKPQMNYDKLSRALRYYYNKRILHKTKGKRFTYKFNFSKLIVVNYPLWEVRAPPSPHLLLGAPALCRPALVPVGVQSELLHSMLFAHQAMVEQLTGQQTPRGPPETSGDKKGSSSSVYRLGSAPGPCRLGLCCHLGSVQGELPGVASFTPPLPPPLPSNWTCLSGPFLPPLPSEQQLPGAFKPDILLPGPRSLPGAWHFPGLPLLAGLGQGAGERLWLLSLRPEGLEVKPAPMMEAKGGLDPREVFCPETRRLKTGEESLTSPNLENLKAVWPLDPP
# In short: as §1
# ETS2 = biological target: T6, ETS2 (Homo sapiens, UniProt P15036 1-469); settings: protein: recombinant; tags: N-terminal GST; dsDNA, one strand shown
# T6 sequence: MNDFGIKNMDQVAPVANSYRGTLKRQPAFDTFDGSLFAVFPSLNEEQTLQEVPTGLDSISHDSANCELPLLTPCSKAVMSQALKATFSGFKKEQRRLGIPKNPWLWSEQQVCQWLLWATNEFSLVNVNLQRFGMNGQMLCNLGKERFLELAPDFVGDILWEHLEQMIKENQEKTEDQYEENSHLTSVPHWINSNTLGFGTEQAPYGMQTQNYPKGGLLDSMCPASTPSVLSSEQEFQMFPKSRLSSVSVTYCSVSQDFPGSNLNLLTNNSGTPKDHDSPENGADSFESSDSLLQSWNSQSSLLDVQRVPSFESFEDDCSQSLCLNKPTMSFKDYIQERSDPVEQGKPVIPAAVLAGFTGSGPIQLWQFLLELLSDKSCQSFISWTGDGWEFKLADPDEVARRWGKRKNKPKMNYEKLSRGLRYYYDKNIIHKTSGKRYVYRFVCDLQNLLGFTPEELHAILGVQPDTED
# In short: as §1
# SPDEF = biological target: T7, SPDEF (Homo sapiens, UniProt O95238 1-335); settings: protein: recombinant; tags: N-terminal GST; dsDNA, one strand shown
# T7 sequence: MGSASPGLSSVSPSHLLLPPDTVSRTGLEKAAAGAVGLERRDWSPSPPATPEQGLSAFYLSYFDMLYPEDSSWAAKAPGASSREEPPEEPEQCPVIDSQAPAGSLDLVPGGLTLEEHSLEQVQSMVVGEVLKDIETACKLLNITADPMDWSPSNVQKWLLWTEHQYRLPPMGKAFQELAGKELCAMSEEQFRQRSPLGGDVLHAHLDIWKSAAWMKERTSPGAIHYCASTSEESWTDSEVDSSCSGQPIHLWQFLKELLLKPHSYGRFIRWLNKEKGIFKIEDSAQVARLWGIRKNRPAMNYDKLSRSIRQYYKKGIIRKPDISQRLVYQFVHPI
# In short: as §1
# ETV7 = biological target: T8, ETV7 (Homo sapiens, UniProt Q9Y603 1-341); settings: protein: recombinant; tags: N-terminal GST; dsDNA, one strand shown
# T8 sequence: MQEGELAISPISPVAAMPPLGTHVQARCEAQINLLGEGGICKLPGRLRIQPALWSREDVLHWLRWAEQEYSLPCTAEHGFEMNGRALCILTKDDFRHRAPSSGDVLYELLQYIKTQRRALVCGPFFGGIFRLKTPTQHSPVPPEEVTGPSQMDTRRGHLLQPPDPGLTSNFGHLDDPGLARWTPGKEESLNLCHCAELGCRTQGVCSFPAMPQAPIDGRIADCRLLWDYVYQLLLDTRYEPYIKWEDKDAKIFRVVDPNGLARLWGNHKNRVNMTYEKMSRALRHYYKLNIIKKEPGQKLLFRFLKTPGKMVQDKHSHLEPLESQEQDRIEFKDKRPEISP
# In short: as §1
# ELF5 = biological target: T9, ELF5 (Homo sapiens, UniProt Q9UKW6-2 1-255); settings: protein: recombinant; tags: N-terminal GST; dsDNA, one strand shown
# T9 sequence: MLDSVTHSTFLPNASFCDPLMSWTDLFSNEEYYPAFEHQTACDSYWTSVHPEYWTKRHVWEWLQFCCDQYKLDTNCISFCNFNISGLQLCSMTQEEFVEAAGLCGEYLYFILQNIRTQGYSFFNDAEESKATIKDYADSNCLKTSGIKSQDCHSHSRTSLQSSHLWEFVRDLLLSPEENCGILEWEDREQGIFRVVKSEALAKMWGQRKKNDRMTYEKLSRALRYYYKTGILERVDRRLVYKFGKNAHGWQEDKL
# In short: as §1
# ETV3 = biological target: T10, ETV3 (Homo sapiens, UniProt P41162-2 1-143); settings: protein: recombinant; tags: N-terminal GST; dsDNA, one strand shown
# T10 sequence: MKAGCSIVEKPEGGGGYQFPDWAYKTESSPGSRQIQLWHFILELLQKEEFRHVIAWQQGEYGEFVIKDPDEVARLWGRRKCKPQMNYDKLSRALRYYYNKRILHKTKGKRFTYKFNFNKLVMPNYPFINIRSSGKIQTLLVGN
# In short: as §1
# ETV6 = ETV6 (Homo sapiens, UniProt P41212 1-452); settings: protein: recombinant; tags: N-terminal GST; dsDNA, one strand shown
# In short: as §1
# Chain of CRX (O43186 whole entry): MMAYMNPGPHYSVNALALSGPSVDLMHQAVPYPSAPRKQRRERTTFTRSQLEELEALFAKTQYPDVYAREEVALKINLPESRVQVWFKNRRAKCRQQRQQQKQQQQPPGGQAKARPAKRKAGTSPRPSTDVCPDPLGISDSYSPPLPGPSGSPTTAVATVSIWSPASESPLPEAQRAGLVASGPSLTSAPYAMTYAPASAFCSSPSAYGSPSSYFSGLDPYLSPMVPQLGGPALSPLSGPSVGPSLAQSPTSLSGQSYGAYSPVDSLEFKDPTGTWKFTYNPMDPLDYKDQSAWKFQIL
# Chain of ELF4 (Q99607 whole entry): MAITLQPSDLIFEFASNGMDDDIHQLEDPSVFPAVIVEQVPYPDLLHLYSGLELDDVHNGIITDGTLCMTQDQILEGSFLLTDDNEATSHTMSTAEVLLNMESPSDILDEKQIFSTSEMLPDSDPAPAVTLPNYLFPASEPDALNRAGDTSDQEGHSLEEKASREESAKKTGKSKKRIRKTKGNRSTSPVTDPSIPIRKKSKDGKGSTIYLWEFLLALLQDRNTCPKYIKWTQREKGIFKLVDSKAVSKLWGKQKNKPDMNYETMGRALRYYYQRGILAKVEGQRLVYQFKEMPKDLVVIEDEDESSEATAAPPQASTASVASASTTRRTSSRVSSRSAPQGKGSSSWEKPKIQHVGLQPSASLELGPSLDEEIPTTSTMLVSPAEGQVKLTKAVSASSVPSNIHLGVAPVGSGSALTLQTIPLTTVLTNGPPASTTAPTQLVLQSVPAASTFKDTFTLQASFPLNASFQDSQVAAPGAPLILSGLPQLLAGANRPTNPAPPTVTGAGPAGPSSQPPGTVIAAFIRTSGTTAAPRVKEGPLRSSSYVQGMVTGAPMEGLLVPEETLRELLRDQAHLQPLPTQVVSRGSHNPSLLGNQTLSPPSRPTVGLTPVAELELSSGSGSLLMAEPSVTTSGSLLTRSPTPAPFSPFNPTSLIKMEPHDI
# Chain of ETV1 (P50549 whole entry): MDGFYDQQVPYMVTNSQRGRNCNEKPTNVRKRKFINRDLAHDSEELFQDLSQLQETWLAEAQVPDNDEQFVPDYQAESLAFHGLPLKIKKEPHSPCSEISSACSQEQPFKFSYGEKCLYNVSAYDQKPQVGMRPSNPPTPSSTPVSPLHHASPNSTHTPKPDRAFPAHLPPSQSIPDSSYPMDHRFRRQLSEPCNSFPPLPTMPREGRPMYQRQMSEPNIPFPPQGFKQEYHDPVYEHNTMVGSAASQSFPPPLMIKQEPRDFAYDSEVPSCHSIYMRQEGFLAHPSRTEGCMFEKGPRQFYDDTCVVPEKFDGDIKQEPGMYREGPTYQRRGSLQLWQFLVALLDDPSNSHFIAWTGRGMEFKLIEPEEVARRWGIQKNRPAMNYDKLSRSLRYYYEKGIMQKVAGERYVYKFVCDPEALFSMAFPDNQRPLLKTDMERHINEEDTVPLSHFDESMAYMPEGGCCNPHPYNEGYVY
# Chain of ETV6 (P41212 whole entry): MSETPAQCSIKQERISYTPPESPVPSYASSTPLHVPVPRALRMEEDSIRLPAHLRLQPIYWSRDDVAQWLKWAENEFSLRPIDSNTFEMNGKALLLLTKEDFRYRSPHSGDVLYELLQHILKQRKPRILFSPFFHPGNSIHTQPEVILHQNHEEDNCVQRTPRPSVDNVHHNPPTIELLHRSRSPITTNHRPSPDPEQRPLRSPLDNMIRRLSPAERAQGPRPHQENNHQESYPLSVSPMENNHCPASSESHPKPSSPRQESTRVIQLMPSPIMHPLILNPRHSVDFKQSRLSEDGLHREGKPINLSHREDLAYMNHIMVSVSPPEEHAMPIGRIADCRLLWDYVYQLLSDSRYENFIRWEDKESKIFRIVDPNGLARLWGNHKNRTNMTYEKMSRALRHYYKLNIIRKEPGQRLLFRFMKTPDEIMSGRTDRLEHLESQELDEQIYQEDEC
# Chain of HSF1 (Q00613 whole entry): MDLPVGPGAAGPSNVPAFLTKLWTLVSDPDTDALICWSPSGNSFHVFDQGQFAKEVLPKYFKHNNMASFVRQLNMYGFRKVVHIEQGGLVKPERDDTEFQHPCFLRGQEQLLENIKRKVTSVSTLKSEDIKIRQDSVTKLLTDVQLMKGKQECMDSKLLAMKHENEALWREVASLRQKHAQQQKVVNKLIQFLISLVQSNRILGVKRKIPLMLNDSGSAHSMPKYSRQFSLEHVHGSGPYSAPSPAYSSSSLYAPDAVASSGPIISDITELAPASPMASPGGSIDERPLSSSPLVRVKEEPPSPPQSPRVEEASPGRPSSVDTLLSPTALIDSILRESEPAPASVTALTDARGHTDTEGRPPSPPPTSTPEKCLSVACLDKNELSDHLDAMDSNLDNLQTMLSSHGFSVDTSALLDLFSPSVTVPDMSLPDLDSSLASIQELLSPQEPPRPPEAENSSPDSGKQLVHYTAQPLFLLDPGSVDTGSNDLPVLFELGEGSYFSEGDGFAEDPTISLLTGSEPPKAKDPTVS
# Chain of ETV5 (P41161 whole entry): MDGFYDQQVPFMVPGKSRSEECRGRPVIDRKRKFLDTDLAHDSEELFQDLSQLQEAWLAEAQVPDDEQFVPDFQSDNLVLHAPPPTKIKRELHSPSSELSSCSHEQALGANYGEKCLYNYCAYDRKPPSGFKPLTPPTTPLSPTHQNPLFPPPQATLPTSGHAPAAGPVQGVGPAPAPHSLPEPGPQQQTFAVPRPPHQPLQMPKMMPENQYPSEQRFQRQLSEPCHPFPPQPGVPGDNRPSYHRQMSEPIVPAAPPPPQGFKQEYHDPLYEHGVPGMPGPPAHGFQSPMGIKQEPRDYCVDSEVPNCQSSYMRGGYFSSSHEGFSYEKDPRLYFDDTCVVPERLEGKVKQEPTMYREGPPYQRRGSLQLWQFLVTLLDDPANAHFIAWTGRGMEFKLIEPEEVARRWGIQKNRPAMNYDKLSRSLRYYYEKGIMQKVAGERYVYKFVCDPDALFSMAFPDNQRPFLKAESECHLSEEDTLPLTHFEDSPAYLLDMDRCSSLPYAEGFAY
sequence,measurement,setting,value
GTACTA,binding signal,FEV,"1.12 fold enrichment (6-mer frequency, TF over GST control)"
same,binding signal,ETV5,"1.14 fold enrichment (6-mer frequency, TF over GST control)"
same,binding signal,HSF1,"1.15 fold enrichment (6-mer frequency, TF over GST control)"
same,binding signal,SPIC,"1.11 fold enrichment (6-mer frequency, TF over GST control)"
same,binding signal,ELF4,"1.08 fold enrichment (6-mer frequency, TF over GST control)"
same,binding signal,ETV2,"1.21 fold enrichment (6-mer frequency, TF over GST control)"
same,binding signal,CRX,"1.12 fold enrichment (6-mer frequency, TF over GST control)"
same,binding signal,ETV1,"1.13 fold enrichment (6-mer frequency, TF over GST control)"
same,binding signal,ERF,"1.21 fold enrichment (6-mer frequency, TF over GST control)"
same,binding signal,ETV3L,"1.05 fold enrichment (6-mer frequency, TF over GST control)"
same,binding signal,ETS2,"1.13 fold enrichment (6-mer frequency, TF over GST control)"
same,binding signal,SPDEF,"1.1 fold enrichment (6-mer frequency, TF over GST control)"
same,binding signal,ETV7,"1.09 fold enrichment (6-mer frequency, TF over GST control)"
same,binding signal,ELF5,"1.13 fold enrichment (6-mer frequency, TF over GST control)"
same,binding signal,ETV3,"1.09 fold enrichment (6-mer frequency, TF over GST control)"
same,binding signal,ETV6,"1.15 fold enrichment (6-mer frequency, TF over GST control)"
